Laboratory results from PubChem BioAssay AID687001 (Broad Institute, 2013).
Measured potencies and affinities stand elsewhere. Activity calls are given as the source filed them.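 The calls were made as follows: active = signal-lowering compounds whose fitted half-maximal concentration is at or below twice the top tested dose in every run; inconclusive = runs disagree, flat 30 to 70% inhibition, or poor curve fit; inactive = the rest.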

biological target: Protein S100-A4 (Homo sapiens) (UniProt P26447); assay: S100A4-myosin IIA binding inhibitor potency, dose response, biochemical, fluorescence polarization, cherry-picked hits (AID 687001); details: FP, S100A4/TAMRA-myosin IIA peptide binding; series mostly up to 11 µM
Sequence (P26447 whole entry, looked up): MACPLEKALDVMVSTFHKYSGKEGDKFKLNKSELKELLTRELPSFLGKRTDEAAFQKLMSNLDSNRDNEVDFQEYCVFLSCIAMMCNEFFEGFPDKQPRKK

outcome, inactive:
CCC1(c2ccc(F)cc2)NC(=O)N(CC(=O)N2CCc3ccccc3C2)C1=O (centres undefined), O=C(Nc1cc(Cl)ccc1O)C1CC(c2c(F)cccc2Cl)=NO1 (centres undefined), C/C=C/c1ccc([C@H]2[C@@H](CO)N(C(=O)Nc3ccccc3F)[C@H]2C#N)cc1, O=C(NC1CCCCC1)[C@H]1[C@H](CO)[C@H]2Cn3c(cccc3=O)[C@H]2N1C(=O)CC1CC1, CCC(=O)N(C)C[C@H]1Oc2ncc(-c3ccc(C(=O)N(C)C)cc3)cc2C(=O)N([C@@H](C)CO)C[C@H]1C, COc1ccc(NC(=O)N(C)C[C@@H]2Oc3ncc(C#CC(C)(C)O)cc3C(=O)N([C@H](C)CO)C[C@@H]2C)cc1, COc1ccc(OCC(=O)N2CCCC2=O)c([N+](=O)[O-])c1, Cc1[nH][nH]c(=O)c1C(c1cc(Br)ccc1O)c1c(C)[nH][nH]c1=O, O=C(Nc1ccccc1F)N1CC(=O)N2[C@H](CO)[C@@H](c3ccc(-c4ccccc4)cc3)[C@H]2C1, COc1ccccc1-c1noc2c1C(=O)N(Cc1cn(-c3ccc(Cl)cc3)nn1)CC2, CCCNC(=O)N1[C@H](CO)[C@@H]2c3ccccc3N(C(=O)c3ccc(F)cc3)C[C@@H]21, Cc1ccc(-c2csc(NC3OC(=O)c4ccccc43)n2)cc1 (centres undefined), Cc1ccc(S(=O)(=O)NCC[C@@H]2CC[C@@H](NC(=O)C3CCOCC3)[C@H](CO)O2)cc1, CO[C@@H]1CN(C)C(=O)c2cc(NC(C)=O)ccc2OC[C@H](C)N(Cc2cncnc2)C[C@H]1C
